{
  "source": "PubChem BioAssay AID1345085",
  "about": "(National Center for Advancing Translational Sciences (NCATS), 2018)",
  "note": "Inconclusive results are not listed. The source made the active and inactive calls. Calls follow the shape of the dose curve; as a rule, active = well fitted cell-killing curve with a large enough effect; inconclusive = small, poorly fitted or top-dose-only effect, or effect the other way; inactive = no such curve, though single readings can be large or run the other way. *1 amine or outer side, *2 acyl side, *3 side chain or, on linkers, in order; H or OH if unused. Where a SMILES comes first, the peptide text is derived from it. Bridges are numbered along the chain shown (N, C = ends). Roman numbers before positions name the chains, in order. [ ]: non-standard residue; d: D form. Actinocin(9to1) = Cc1c2oc3c(C)ccc(C(=O)[*:1])c3nc-2c(C(=O)[*:2])c(N)c1=O; NMeV = CN[C@H](C(=O)O)C(C)C; Sar = CNCC(=O)O",
  "data": [
    {"tested_on": "HeLa", "assay": "Confirmatory qHTS for gynecologic anti-cancer compounds from libraries of approved drugs and bioactive compounds; also: nearly all actives have a fitted effect of over 55% in size; also: potency is read from the fitted curve at half-maximal effect", "conditions": "gynecologic cancer cell panel viability, ATPlite luminescence, 48 h; series mostly up to 57.6 µM", "how_it_was_run": "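IC50 values derive from an ATPlite ATP-content luminescence assay following 48 h treatment at 37 C. Each compound ran as an 11-concentration, threefold series (57.5 uM to 0.977 nM); HEK 293T served as control line for selectivity index.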", "values": [
      {"compound": "CC[C@@]1(O)C(=O)OCc2c1cc1n(c2=O)Cc2cc3cc(O)ccc3nc2-1", "Potency": "968 nM (active)"},
      {"compound": "COc1ccc(OC)c(-c2nnc3ccc(-c4ccc(OC)c(O[C@@H]5CCOC5)c4)nn23)c1", "Potency": "5440 nM (active)"},
      {"compound": "Cn1cc(-c2[nH]c3cc(NC(=O)[C@H](N)C4CCCCC4)cc4c3c2C=NNC4=O)cn1", "Potency": "1720 nM (active)"},
      {"compound": "Cc1cc(Nc2nc(N[C@@H](C)c3ncc(F)cn3)ncc2Cl)n[nH]1", "Potency": "968 nM (active)"},
      {"compound": "Cc1c2oc3c(C)ccc(C(=O)N[C@@H]4C(=O)N[C@H](C(C)C)C(=O)N5CCC[C@H]5C(=O)N(C)CC(=O)N(C)[C@@H](C(C)C)C(=O)O[C@@H]4C)c3nc-2c(C(=O)N[C@@H]2C(=O)N[C@H](C(C)C)C(=O)N3CCC[C@H]3C(=O)N(C)CC(=O)N(C)[C@@H](C(C)C)C(=O)O[C@@H]2C)c(N)c1=O", "note": "(I: T[dV]P[Sar][NMeV] / II: T[dV]P[Sar][NMeV]; ester I:1-I:C, II:1-II:C; linker I:N-II:N via Actinocin(9to1))", "Potency": "863 nM (active)"},
      {"compound": "C#C[C@]1(O)CC[C@H]2[C@@H]3CCC4=CC(=O)CC[C@@H]4[C@H]3CC[C@@]21CC", "Potency": "3850 nM (active)"},
      {"compound": "CCCCN(CCCC)CC(O)c1cc(Cl)cc2c1-c1ccc(Cl)cc1/C2=C/c1ccc(Cl)cc1", "note": "(stereo not given)", "Potency": "inactive"},
      {"compound": "S=c1nc[nH]c2nc[nH]c12", "Potency": "3430 nM (active)"},
      {"compound": "CC1=C(/C=C/C(C)=C/C=C/C(C)=C/C(=O)Nc2ccc(O)cc2)C(C)(C)CCC1", "Potency": "24300 nM (active)"},
      {"compound": "COc1cc2c(cc1-c1c(C)noc1C)ncc1[nH]c(=O)n(C(C)c3ccccn3)c12", "note": "(stereo not given)", "Potency": "544 nM (active)"}
    ]}
  ]
}
